This note sets out measurements from PMC7862700, “An all-to-all approach to the identification of sequence-specific readers for epigenetic DNA modifications on cytosine”.

What all share (test): DAPPL (digital affinity profiling via proximity ligation, sequencing); 10 mM Tris-HCl pH 7.5, 50 mM NaCl, 1 mM DTT, 4% glycerol, room temperature, 30 min; GST-TFs on glutathione beads, 16-mer random dsDNA library, 0.1% formaldehyde crosslink after washing; high values mean tight binding
Conditions in all cases: protein: recombinant; tags: N-terminal GST; dsDNA, one strand shown

Test [1] deals with T1, FLI1 (Homo sapiens, UniProt Q01543 1-452).
T1 sequence: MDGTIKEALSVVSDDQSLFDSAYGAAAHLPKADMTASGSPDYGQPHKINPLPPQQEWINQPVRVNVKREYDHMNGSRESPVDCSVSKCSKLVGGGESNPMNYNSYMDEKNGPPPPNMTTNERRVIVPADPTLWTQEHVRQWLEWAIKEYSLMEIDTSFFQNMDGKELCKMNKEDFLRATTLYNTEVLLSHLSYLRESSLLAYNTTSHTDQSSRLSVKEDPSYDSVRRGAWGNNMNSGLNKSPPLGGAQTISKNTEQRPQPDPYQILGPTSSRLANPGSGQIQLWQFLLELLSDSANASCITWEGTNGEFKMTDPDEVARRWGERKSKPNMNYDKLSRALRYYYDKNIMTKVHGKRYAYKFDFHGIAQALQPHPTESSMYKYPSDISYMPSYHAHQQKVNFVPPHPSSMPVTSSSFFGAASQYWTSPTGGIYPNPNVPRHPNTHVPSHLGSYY
The method, boiled down: (§1)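 GST fusions of human transcription factors were expressed in yeast and captured with glutathione beads. Once given DNA barcodes and pooled alongside a tag-only sample, they were incubated for 30 min at room temperature with 200 nmole of a random double-stranded 16-mer DNA library in Tris/NaCl/DTT/glycerol buffer, then washed, crosslinked (0.1% formaldehyde), proximity-ligated, PCR-amplified and sequenced on an Illumina NextSeq500. The binding signal of each hexamer is its read frequency for a factor divided by its frequency for the tag-only sample.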

Test [2] addresses T2, ELK1 (Homo sapiens, UniProt P19419 1-428).
T2 sequence: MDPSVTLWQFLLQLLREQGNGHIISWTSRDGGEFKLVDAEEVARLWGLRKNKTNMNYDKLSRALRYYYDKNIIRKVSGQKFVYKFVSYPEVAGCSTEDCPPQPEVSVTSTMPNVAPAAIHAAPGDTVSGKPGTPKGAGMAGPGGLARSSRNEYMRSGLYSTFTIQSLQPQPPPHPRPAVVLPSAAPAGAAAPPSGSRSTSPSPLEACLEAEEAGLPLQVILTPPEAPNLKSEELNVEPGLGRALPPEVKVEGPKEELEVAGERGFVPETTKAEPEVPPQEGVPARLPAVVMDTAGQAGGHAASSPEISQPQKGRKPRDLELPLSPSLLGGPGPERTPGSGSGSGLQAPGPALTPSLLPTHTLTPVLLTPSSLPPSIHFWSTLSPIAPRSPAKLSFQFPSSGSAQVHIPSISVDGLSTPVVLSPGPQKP
In short, it runs like this: as §1

Test [3] concerns the target T3, GABPA (Homo sapiens, UniProt Q06546 1-454).
T3 sequence: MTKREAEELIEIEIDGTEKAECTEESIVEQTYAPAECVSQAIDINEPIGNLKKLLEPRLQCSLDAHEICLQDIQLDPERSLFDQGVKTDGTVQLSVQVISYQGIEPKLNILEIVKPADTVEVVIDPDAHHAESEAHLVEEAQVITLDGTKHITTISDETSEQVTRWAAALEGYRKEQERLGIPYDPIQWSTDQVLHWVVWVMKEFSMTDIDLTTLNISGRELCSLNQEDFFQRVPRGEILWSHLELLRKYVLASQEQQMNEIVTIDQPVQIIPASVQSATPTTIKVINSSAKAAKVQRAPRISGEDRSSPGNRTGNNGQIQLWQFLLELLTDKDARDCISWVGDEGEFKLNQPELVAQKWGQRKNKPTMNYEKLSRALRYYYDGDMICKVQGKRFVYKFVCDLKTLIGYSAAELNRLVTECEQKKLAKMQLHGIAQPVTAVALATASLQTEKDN
In short, it runs like this:
as §1

Test [4] deals with T4, ERG (Homo sapiens, UniProt P11308 1-479).
T4 sequence: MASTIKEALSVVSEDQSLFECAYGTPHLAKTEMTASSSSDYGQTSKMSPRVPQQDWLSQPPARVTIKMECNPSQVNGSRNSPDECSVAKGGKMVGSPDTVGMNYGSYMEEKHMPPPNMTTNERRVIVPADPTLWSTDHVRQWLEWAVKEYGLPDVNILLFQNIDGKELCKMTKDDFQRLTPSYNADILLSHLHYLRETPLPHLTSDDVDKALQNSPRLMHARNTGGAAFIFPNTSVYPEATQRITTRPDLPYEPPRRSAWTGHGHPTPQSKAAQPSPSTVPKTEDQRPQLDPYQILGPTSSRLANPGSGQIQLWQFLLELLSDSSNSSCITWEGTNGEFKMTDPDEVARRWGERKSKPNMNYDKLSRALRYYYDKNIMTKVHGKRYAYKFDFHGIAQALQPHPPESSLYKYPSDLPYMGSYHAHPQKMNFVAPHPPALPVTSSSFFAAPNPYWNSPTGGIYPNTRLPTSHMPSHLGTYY
The method, boiled down: as §1

In test [5] the target is ELF1 (Homo sapiens, UniProt P32519 1-619). In short, it runs like this: as §1
ELF1, sequence (P32519 whole entry): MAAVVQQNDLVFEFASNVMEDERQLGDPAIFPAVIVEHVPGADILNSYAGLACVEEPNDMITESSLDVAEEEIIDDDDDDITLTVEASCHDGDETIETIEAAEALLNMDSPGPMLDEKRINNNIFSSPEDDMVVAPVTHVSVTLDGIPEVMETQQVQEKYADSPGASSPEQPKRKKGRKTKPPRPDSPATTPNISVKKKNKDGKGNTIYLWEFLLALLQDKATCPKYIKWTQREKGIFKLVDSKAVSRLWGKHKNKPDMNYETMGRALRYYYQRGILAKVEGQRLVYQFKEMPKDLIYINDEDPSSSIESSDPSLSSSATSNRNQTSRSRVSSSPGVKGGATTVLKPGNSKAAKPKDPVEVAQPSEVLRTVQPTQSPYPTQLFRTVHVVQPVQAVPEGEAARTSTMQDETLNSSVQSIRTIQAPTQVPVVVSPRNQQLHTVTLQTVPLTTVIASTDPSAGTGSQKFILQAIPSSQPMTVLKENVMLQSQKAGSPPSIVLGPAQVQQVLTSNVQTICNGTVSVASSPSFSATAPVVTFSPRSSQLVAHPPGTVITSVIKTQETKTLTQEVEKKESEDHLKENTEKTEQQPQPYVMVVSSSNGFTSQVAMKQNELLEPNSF
Test [6] addresses T5, EHF (Homo sapiens, UniProt Q9NZC4 1-300).
T5 sequence: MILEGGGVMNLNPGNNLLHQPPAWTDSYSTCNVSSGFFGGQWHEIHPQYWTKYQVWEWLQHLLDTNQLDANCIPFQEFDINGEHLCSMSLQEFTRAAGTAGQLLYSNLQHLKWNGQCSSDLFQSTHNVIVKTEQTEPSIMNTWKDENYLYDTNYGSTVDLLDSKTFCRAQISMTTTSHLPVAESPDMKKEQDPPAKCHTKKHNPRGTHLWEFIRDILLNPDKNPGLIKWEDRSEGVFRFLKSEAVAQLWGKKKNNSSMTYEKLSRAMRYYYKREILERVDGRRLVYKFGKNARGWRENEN
In short, it runs like this:
as §1

Test [7] deals with SPI1 (Homo sapiens, UniProt P17947 1-270). The method, boiled down:
as §1

Test [8] addresses SPIB (Homo sapiens, UniProt Q01892 1-262). In short, it runs like this: as §1
For test [9], the target named is T6, ELK3 (Homo sapiens, UniProt P41970 1-407).
T6 sequence: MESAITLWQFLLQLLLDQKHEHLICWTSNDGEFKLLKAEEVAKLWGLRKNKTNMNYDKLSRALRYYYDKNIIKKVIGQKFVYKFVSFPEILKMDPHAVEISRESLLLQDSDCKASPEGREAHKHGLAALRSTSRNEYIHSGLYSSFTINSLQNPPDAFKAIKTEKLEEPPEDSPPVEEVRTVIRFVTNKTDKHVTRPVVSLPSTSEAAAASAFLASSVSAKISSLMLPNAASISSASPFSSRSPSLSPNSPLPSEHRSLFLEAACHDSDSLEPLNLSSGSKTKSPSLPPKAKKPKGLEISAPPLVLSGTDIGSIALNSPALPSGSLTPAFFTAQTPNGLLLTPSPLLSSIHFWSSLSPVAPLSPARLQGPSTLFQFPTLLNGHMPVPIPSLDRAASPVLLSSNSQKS
The method, boiled down:
as §1

SPIB, sequence (Q01892 whole entry): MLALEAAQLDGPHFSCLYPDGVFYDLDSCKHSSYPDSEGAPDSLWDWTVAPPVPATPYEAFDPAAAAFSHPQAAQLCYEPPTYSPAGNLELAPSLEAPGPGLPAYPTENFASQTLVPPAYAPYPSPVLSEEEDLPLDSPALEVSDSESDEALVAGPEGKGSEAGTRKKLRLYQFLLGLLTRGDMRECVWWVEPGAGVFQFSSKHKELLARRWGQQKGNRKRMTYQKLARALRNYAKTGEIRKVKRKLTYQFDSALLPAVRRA

On to ATTCGC, for which the binding signal was 1.18 fold enrichment (6-mer frequency, TF over GST control) in [1]; 1.15 fold enrichment (6-mer frequency, TF over GST control) in test [2]; 1.25 fold enrichment (6-mer frequency, TF over GST control) in test [3]; 1.25 fold enrichment (6-mer frequency, TF over GST control) in test [4]; 1.15 fold enrichment (6-mer frequency, TF over GST control) in [5]; 1.18 fold enrichment (6-mer frequency, TF over GST control) in [6]. Besides, the binding signal in [7] is 1.21 fold enrichment (6-mer frequency, TF over GST control); in test [8], 1.33 fold enrichment (6-mer frequency, TF over GST control); in test [9], 1.06 fold enrichment (6-mer frequency, TF over GST control).

Take TCTCGA: the binding signal in test [1] was 1.35 fold enrichment (6-mer frequency, TF over GST control); in test [2] it was 1.34 fold enrichment (6-mer frequency, TF over GST control); in test [3] it was 1.42 fold enrichment (6-mer frequency, TF over GST control); in test [4], 1.38 fold enrichment (6-mer frequency, TF over GST control); in test [5], 1.41 fold enrichment (6-mer frequency, TF over GST control); in [6] it was 1.37 fold enrichment (6-mer frequency, TF over GST control). Besides, the binding signal in test [7] was 1.36 fold enrichment (6-mer frequency, TF over GST control); in test [8] it was 1.43 fold enrichment (6-mer frequency, TF over GST control); in test [9] it was 1.31 fold enrichment (6-mer frequency, TF over GST control).

As for CCCCAT, the binding signal in test [1] was 1.37 fold enrichment (6-mer frequency, TF over GST control); in test [2], 1.24 fold enrichment (6-mer frequency, TF over GST control); in [3], 1.26 fold enrichment (6-mer frequency, TF over GST control); in test [4], 1.34 fold enrichment (6-mer frequency, TF over GST control); in test [5], 1.31 fold enrichment (6-mer frequency, TF over GST control); in test [6], 1.27 fold enrichment (6-mer frequency, TF over GST control). Besides, the binding signal is 1.46 fold enrichment (6-mer frequency, TF over GST control) in [7]; 1.18 fold enrichment (6-mer frequency, TF over GST control) in [8]; 1.2 fold enrichment (6-mer frequency, TF over GST control) in test [9].

Take TTGTGG: the binding signal in [1] is 1.52 fold enrichment (6-mer frequency, TF over GST control); in [2] it was 1.36 fold enrichment (6-mer frequency, TF over GST control); in test [3] it was 1.41 fold enrichment (6-mer frequency, TF over GST control); in test [4], 1.26 fold enrichment (6-mer frequency, TF over GST control); in [5], 1.34 fold enrichment (6-mer frequency, TF over GST control); in [6], 1.3 fold enrichment (6-mer frequency, TF over GST control). In addition, the binding signal in [7] was 1.46 fold enrichment (6-mer frequency, TF over GST control); in test [8] it was 1.29 fold enrichment (6-mer frequency, TF over GST control); in test [9], 1.43 fold enrichment (6-mer frequency, TF over GST control).

Turning to ACTTCT, the binding signal in test [1] is 1.49 fold enrichment (6-mer frequency, TF over GST control); in test [2], 1.53 fold enrichment (6-mer frequency, TF over GST control); in test [3], 1.5 fold enrichment (6-mer frequency, TF over GST control); in test [4], 1.43 fold enrichment (6-mer frequency, TF over GST control); in test [5], 1.52 fold enrichment (6-mer frequency, TF over GST control); in [6], 1.56 fold enrichment (6-mer frequency, TF over GST control). Besides, the binding signal is 1.62 fold enrichment (6-mer frequency, TF over GST control) in test [7]; 1.45 fold enrichment (6-mer frequency, TF over GST control) in [8]; 1.48 fold enrichment (6-mer frequency, TF over GST control) in [9].

In the case of GCTCCA, the binding signal is 1.23 fold enrichment (6-mer frequency, TF over GST control) in test [1]; 1.17 fold enrichment (6-mer frequency, TF over GST control) in test [2]; 1.33 fold enrichment (6-mer frequency, TF over GST control) in [3]; 1.18 fold enrichment (6-mer frequency, TF over GST control) in [4]; 1.2 fold enrichment (6-mer frequency, TF over GST control) in test [5]; 1.19 fold enrichment (6-mer frequency, TF over GST control) in test [6]. In addition, the binding signal in test [7] is 1.28 fold enrichment (6-mer frequency, TF over GST control); in test [8], 1.3 fold enrichment (6-mer frequency, TF over GST control); in test [9] it was 1.17 fold enrichment (6-mer frequency, TF over GST control).

In the case of TTCAGG, the binding signal is 1.2 fold enrichment (6-mer frequency, TF over GST control) in test [1]; 1.14 fold enrichment (6-mer frequency, TF over GST control) in test [2]; 1.15 fold enrichment (6-mer frequency, TF over GST control) in test [3]; 1.12 fold enrichment (6-mer frequency, TF over GST control) in [4]; 1.1 fold enrichment (6-mer frequency, TF over GST control) in test [5]; 1.11 fold enrichment (6-mer frequency, TF over GST control) in test [6]. Also, the binding signal was 1.22 fold enrichment (6-mer frequency, TF over GST control) in test [7]; 1.1 fold enrichment (6-mer frequency, TF over GST control) in [8]; 1.09 fold enrichment (6-mer frequency, TF over GST control) in [9].
